In PubChem BioAssay:

Tests used:
[1] = tested on: Human papillomavirus type 1a protein E7 (residues 44-93); experiment: HPV1a E7 fragment binders on microarrays, primary screen, biochemical, small-molecule microarray, residues 44-93, 635 nm fluorescence (AID 1108); conditions: small-molecule microarray binding, fluorescence 635 nm; higher = more signal;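 note: E7 fragment applied at 1 µg/mL in TBST for 1 h at 4 C; score combines spot fluorescence with its signal to noise ratio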
[2] = modulators of HCV replicon luciferase signal, primary screen, HCV replication inhibitor project, Huh7 cells, luciferase reporter (AID 1109); conditions: 48 h, higher = more signal;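 note: huh7 hepatoma cells harbouring a luciferase neomycin HCV replicon reporter; luciferase luminescence as measure of HCV replicon replication; test concentration not given here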
[3] = target: Left-right determination factor 2 (Homo sapiens) (UniProt O00292); experiment: LEFTY2 binders on small-molecule microarrays, primary screen, biochemical, small-molecule microarray, 635 nm fluorescence scan (AID 1110); conditions: LEFTY2 binding, higher = more signal
[4] = target: Calmodulin-1 (Homo sapiens) (UniProt P0DP23); experiment: CALM1 binders on microarrays, EGTA buffer, profiling panel, biochemical, small-molecule microarray, Cy5-labelled CALM1 (AID 1111); conditions: Cy5-CALM1 binding fluorescence, higher = more signal;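 note: labelled calmodulin applied in Tris saline Tween buffer holding calcium plus EGTA and DTT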
[5] = target: Calmodulin-1 (Homo sapiens) (UniProt P0DP23); experiment: calcium-bound CALM1 binders on microarrays, profiling panel, artefact control for SMM control-protein annotation, biochemical, small-molecule microarray, Cy5-labelled CALM1, plus calcium (AID 1112); conditions: Cy5-CALM1 binding fluorescence, higher = more signal;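 note: score merges spot fluorescence with signal to noise from triplicate slides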
[6] = small-molecule microarray binders of probe aWnt5a, primary screen, biochemical, biotinylated probe, 635/667 nm fluorescence (AID 1113); conditions: higher = more signal;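 note: score merges 667 nm fluorescence intensity with signal-to-noise per printed feature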
[7] = small-molecule microarray binders of probe aShh, primary screen, biochemical, biotinylated probe, 635/667 nm fluorescence (AID 1114); conditions: higher = more signal;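 note: probe is biotin-labelled aShh protein from a stem cell growth factor screen; measures binding of labelled protein to compounds printed on the slide; score merges feature fluorescence at 667 nm with signal-to-noise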
[8] = small-molecule microarray binders of probe aNog, primary screen, biochemical, biotinylated probe, 635/667 nm fluorescence (AID 1115); conditions: higher = more signal;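 note: probe is biotinylated aNog protein used at 0.15 µg/mL for 1 h at 4 C; z-score combines 667 nm fluorescence of each spot with its signal to noise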
[9] = target: Torsin-1A-interacting protein 1 (Homo sapiens) (UniProt Q5JTV8); experiment: LAP1 binders from COS7 cell lysate, primary screen, small-molecule microarray, 635/667 nm fluorescence (AID 1116); conditions: COS7-hLAP1 lysate binding, 635 nm fluorescence, higher = more signal
[10] = target: Alpha-bungarotoxin (Bungarus multicinctus) (UniProt P60615); experiment: alpha-bungarotoxin binders on microarray, profiling panel, artefact control for SMM control protein annotation, biochemical, small-molecule microarray, Alexa647 label, 635/667 nm fluorescence (AID 1117); conditions: alpha-BTX-A647 binding fluorescence, higher = more signal
Alpha-bungarotoxin (Bungarus multicinctus), sequence (P60615 whole entry, looked up): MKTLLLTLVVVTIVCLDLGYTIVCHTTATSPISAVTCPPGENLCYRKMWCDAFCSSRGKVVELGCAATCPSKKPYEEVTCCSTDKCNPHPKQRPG

Torsin-1A-interacting protein 1 (Homo sapiens), sequence (Q5JTV8 whole entry, looked up): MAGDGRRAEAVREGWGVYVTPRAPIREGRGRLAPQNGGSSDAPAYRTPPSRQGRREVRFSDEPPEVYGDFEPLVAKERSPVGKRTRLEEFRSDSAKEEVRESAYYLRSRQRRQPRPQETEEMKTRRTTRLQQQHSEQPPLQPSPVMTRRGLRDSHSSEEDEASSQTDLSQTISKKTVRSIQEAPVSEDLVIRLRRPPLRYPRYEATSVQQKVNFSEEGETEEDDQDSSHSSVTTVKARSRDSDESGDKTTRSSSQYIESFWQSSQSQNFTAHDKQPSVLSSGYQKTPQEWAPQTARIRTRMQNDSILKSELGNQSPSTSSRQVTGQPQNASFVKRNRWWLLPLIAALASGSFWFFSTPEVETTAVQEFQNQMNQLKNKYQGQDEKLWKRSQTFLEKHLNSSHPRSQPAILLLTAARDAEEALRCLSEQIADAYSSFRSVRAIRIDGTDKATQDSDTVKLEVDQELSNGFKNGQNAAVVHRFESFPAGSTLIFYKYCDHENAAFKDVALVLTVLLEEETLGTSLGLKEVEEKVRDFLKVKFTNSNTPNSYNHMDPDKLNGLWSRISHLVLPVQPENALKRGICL
Left-right determination factor 2 (Homo sapiens), sequence (O00292 whole entry, looked up): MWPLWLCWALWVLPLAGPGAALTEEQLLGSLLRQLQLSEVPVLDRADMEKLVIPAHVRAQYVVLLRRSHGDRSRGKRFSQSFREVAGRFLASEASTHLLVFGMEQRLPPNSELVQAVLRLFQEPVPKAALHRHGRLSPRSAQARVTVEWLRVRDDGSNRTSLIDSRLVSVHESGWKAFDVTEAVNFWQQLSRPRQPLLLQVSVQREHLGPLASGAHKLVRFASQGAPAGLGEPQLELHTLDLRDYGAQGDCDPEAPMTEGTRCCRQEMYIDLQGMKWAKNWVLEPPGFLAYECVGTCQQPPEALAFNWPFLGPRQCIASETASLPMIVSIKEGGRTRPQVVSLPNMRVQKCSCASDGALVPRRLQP

Row | SMILES | composite z-score [1] | z-score [2] | composite z-score [3] | composite z-score [4] | composite z-score [5] | composite z-score [6] | composite z-score [7] | composite z-score [8] | composite z-score [9] | composite z-score [10]
1 | CC(C)[Si]1(C(C)C)O[C@@H](c2ccccc2)c2cc(C3CC3)nc(-c3ccc(Oc4ccccc4)cc3)c21 | -0.266 | -0.176 | -0.436 | -0.395 | 0.89 | -0.0758 | -0.214 | -0.158 | 0.0613 | -0.789
2 | CC(C)NC(=O)[C@@]1(Cc2ccccc2I)c2ccccc2C(=O)N(C2CCCCC2)[C@H]1c1ccc(CO)cc1 | 1.46 | -1.21 | 0.398 | 1.48 | 0.458 | -0.0792 | 0.448 | 0.982 | 0.977 | 1.32
3 | COC(=O)C1=CC(c2ccc(CO)cc2)=CC(c2cccs2)N(Cc2cccc(OC(F)(F)F)c2)C=C1C(=O)OC (stereo not given) | 0.532 | -1.84 | -0.0215 | 2.19 | 0.815 | -0.0236 | 0.685 | 1.39 | 1.81 | 3.16
4 | CCN1C(C)=C(C(=O)OC)[C@@H](c2ccccc2)N2C(=O)[C@](O)(C(=O)OC)[C@@H](c3ccccc3)C(C(=O)c3ccccc3)=C12 | 0.474 | -1.15 | 0.499 | 0.0865 | 0.0844 | -0.0685 | 0.166 | 0.158 | 0.653 | 0.232
5 | C[C@@H]1CC[C@H]2C(=O)N3[C@@H](CC[C@@H](C)[C@@H]3c3cccc(N4CCOCC4)c3)C(=O)N2[C@H]1c1cccc(N2CCOCC2)c1 | 0.384 | 0.27 | 0.676 | -0.413 | -0.403 | -0.0478 | 0.51 | -0.459 | 0.653 | 1.03
6 | CCCNC(=O)[C@@H]1c2ccccc2C(=O)N(C2CCCCC2)[C@H]1c1ccc(CO)cc1 | 1.44 | -1.32 | 0.454 | 0.674 | -0.616 | -0.131 | 0.131 | -0.278 | 0.65 | 0.765
7 | C=CCC1=C[C@H]2[C@H]([C@@H]3C=C[C@]2(CC=C)C(=O)[C@]32CO2)[C@@]2(CO2)C1=O | -0.763 | -4.15 | 1.24 | -1.06 | -2.27 | 0.133 | -0.1 | 2.17 | 0.163 | 0.345
8 | COC(=O)[C@@]1(Cc2ccc(OC)cc2)[C@H]2c3cc(C(=O)N(C)C)n(Cc4ccc(C)c(F)c4F)c3C[C@H]2CN1C(=O)c1ccccc1 | 0.723 | -1.35 | -0.841 | 1.52 | 1.21 | 0.148 | 0.575 | 1.09 | 0.232 | 0.644
9 | COC(=O)c1ccc(C#CC(NP(=O)(c2ccccc2)c2ccccc2)c2ccccc2)cc1 (stereo not given) | 1.39 | -0.173 | -0.34 | 1.92 | 0.863 | 0.0381 | -0.519 | 1.59 | 0.403 | 2.89
10 | NC(=O)[C@H]1[C@@H]2C(=O)O[C@@H](c3ccccc3)[C@@H](c3ccccc3)N2[C@@H](c2ccc(O)cc2)[C@]12C(=O)Nc1ccc(C#CCCO)cc12 | -1.74 | 0.179 | -1.05 | -0.742 | 0.661 | -0.175 | -0.0769 | -0.158 | -0.819 | -1.58
11 | O=C1c2ccccc2[C@@]2(Cc3ccccc3N(CC(F)(F)F)C2=O)[C@H](c2ccc(CO)cc2)N1C1CCCCC1 | 0.796 | -0.387 | 0.542 | -0.575 | 0.017 | -0.0192 | -0.0977 | -0.369 | 0.415 | -0.223
12 | CCCC/C=C/[C@H]([C@@H](O)Cc1ccccc1)N(CC#Cc1ccccc1)Cc1ccccc1Br | -0.373 | -1.29 | -1.81 | -0.269 | 0.74 | -0.166 | -0.366 | -0.132 | -0.356 | -0.647
13 | Cc1ccc(S(=O)(=O)N2[C@@H](c3ccccc3)C(C(=O)O)=CC[C@H]2c2ccccc2)cc1 | 0.433 | 0.498 | -0.363 | 0.526 | 0.355 | 0.0317 | -0.0709 | 0.109 | -0.701 | 0.317
14 | CC(C)=C1C(=O)C(c2ccccc2)=C2CN3C(=O)N(CCc4ccccc4)C(=O)[C@]3(Cc3ccccc3)[C@H]21 | -1.85 | 0.219 | -1.54 | 1.31 | 0.197 | -0.0384 | 0.251 | -0.408 | -0.0829 | -0.496
15 | Cc1ccc(S(=O)(=O)c2cc3oc2CC[C@@H](CO)NC(=O)N(C)Cc2cn(nn2)C[C@H](Cc2ccccc2)NC3=O)cc1 | -0.398 | -0.376 | -0.587 | 0.212 | 0.175 | -0.1 | 0.483 | 0.402 | 0.781 | 0.513
16 | CC(C)C[C@@H]1NC(=O)[C@H](CC(C)C)NC(=O)[C@@]23C(=O)N[C@@H](Cc4ccccc4)C2[C@H](C)[C@@]2(C)O[C@H]2C3/C=C/CC/C=C/CNC1=O (stereo not given in full) | 1.34 | -1.24 | 0.521 | 0.102 | -0.747 | -0.101 | -0.221 | -0.261 | 0.292 | 0.683
17 | Cc1ccc(S(=O)(=O)N[C@H]2COC(=O)CC=C[C@H](C)COC(=O)N[C@@H](C)C(=O)CC=C[C@@H]2C)cc1 | -0.417 | -0.47 | 1.05 | -0.643 | -1.39 | -0.1 | -0.0243 | -0.345 | 0.0478 | 0.0411
18 | C=CC[C@]1(C(=O)O)N=C(c2ccc(OCCCO)cc2)O[C@H]1c1ccccc1 | -0.726 | -0.138 | -0.764 | 1.21 | 0.994 | -0.124 | 0.216 | 0.448 | 0.498 | 0.378
19 | C=CCNC(=O)[C@H]1[C@@H]2C(=O)O[C@@H](c3ccccc3)[C@@H](c3ccccc3)N2[C@@H](c2ccccc2OCCO)[C@]12C(=O)N(C(=O)OCCOC)c1ccc(C#CCC(C(=O)OC)C(=O)OC)cc12 | -0.29 | -1.22 | 0.208 | 1.57 | 0.865 | -0.012 | 0.217 | 0.419 | 0.926 | 1.87
20 | Cc1ccc(N2C(=O)c3ccccc3[C@](C)(C(=O)NCC(C)C)[C@@H]2c2ccc(CO)cc2)nc1 | -1.1 | 0.324 | -0.337 | -0.584 | -1.07 | -0.0405 | -0.0257 | -0.172 | -0.367 | -0.809
21 | N#Cc1ccc(NN2C(C(O)c3ccc(I)cc3)C=CC3C(=O)N(c4ccccc4)C(=O)C32)cc1 (stereo not given) | 1.48 | 1.56 | -0.417 | 1.58 | 0.526 | 0.0803 | -0.16 | 1.56 | 0.0108 | 1.32
